Records with an inconclusive call do not appear. Values without a mark were called inactive. Active and inactive are the calls of the source. Calls come from the whole dose curve; as a rule, active = well fitted activation curve with a large enough effect; inconclusive = small, poorly fitted or top-dose-only effect; inactive = flat fitted curve, though single readings scatter.

The nature of the assay: Parental Cell Counter Screen for Stat Signaling Pathway Assay. Conditions: ME-180 (cervical carcinoma) parental cells, blue fluorescence artefact counter-screen; series mostly up to 38.3 µM; activity (fluorescence increase): at the top concentration. The source says: NIH Molecular Libraries Screening Centers Network [MLSCN] NIH Chemical Genomics Center [NCGC] MLSCN Grant: None NCGC Assay Overview: This assay is a counter screen for the Stat signaling pathway assay (PubChem AID 446). The Stat assay is cell-based and measures Interleukin 6 (IL-6) mediated modulation of a beta-lactamase reporter gene controlled by a STAT inducible element (SIE-bla cells, Invitrogen). IL-6 is a cytokine that signals via the JAK/STAT pathway and is implicated in cancer and inflammation. […] Compounds active in the parental ME-180 cells are likely fluorescent.
NCGC Assay Protocol Summary: Cells were trypsinized, washed in assay medium (AM, OPTI MEM with 0.5% fetal bovine serum, 0.1 mM nonessential amino acids, 1 mM sodium pyruvate, 10mM HEPES pH 7.3, 100U/ml penicillin, and 100 ug/ml streptomycin) and suspended at […] in AM. Approximately 2500 cells in 5 uL/well was dispensed into 1536-well plates and the cells were incubated overnight at 37 C. 23 nL of compound were delivered by a pin tool and 1 uL of IL-6 (40 pM final concentration in AM) was added. After plates were incubated at 37 C for 5 hrs, 1uL of detector mix (LiveBLAzerTM, Invitrogen) was added, the plates incubated at room temperature for 2.5 hrs, and fluorescence intensity at 460 and 530 nm emissions was measured at 405 nm excitation by an Envision (Perkin Elmer).
In the case of `COC(=O)C(O)(c1ccc(NC(=O)c2ccco2)c(OC)c1)C(F)(F)F` (stereo not given), the Potency is 0.0063 µM (active).

Regarding `COc1ccc2c3c([nH]c2c1)C(C)=NCC3`, the Potency was 12.6 µM (active).

For `CCn1cnc2c(Nc3cccc(Cl)c3)nc(N[C@@H]3CCCC[C@H]3N)nc21`, the “activity (fluorescence increase)” value was 13.2%.

Turning to `c1ccc2c(c1)[I+]c1ccccc1-2`, the “activity (fluorescence increase)” value is 26.2%.

In the case of `O=c1ccc2cc(O[C@H]3O[C@@H](CO)[C@@H](O)[C@@H](O)[C@@H]3O)c(O)cc2o1`, the Potency was 15.8 µM (active).

With `COC1=C(C)C(=O)c2c(c(COC(N)=O)c3n2C[C@@H]2[C@@H]3N2C)C1=O` (stereo not given in full), the Potency was 12.6 µM (active).

Take `COc1cccc2c1C(=O)c1c(O)c3c(c(O)c1C2=O)C[C@](O)(/C(C)=N\O)C[C@@H]3O[C@H]1C[C@H](N)[C@@H](O)[C@H](C)O1`: the “activity (fluorescence increase)” value is 4.72%.

`CC[C@]1(O)C(=O)OCc2c1cc1n(c2=O)Cc2cc3ccccc3nc2-1`: the “activity (fluorescence increase)” value is 9.35%.

With `Cc1c2ccncc2c(C)c2c1[nH]c1ccccc12`, the Potency was 15.8 µM (active).

For the compound `CN(N=O)c1ccc(O)c(O)c1`, the “activity (fluorescence increase)” value was 11.3%.
